Screening data (PubChem BioAssay)
This is a sample that favours compounds with a hit; in the whole collection about 7.3% have one here.
ELG1 genotoxic = induces genotoxicity in HEK293T cells with luciferase-tagged ELG1; HEK293T ELG1-luciferase reporter, luminescence, 16 h; Potency, µM (titrated, usually from 46 µM), for inactives: top-dose activity change, positive = activation, usual class: activators; 330,000 compounds, 1.3% hits; AID 504466; note: % of control where 0% means no effect; nearly all actives have a fitted effect of over 60% in size
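Step 1: seed 2,000 HEK293T ELG1-luciferase cells per well. Step 2: add compound or DMSO, incubate 16 hr at 37 °C. Step 3: ONE-Glo, 30 min at room temperature, read luminescence.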
SMN2 splice up = SMN2 splice variant enhancement. HEK293 SMN2-luciferase splicing reporter, luminescence, 30-36 h. Potency, µM (highest dose often 46.1 µM), for inactives: top-dose activity change, positive = activation, most hits filed as activators. 210,000 compounds, 2.8% hits; note: % of control where 0% means no effect; nearly all actives have a fitted effect of over 55% in size
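HEK293 cells carry an SMN2 minigene-luciferase reporter in which exon 7 inclusion puts luciferase in frame. Cells were seeded at 2000 cells/well, attached for 10-12 hours, then exposed to compounds for 30-36 hours at 37C before ONE-Glo luminescence.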
Rab9 promoter act = activators of Rab9 promoter | Huh7 Rab9 promoter-luciferase reporter, luminescence, 24 h | Potency, µM (top dose mostly 9.22 µM), inactives show at the top dose activation, negative = inhibition, usual class: activators | 320,000 compounds, 2.8% hits | AID 485297; note: % of control where 0% means no effect; nearly all actives have a fitted effect of over 60% in size
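Huh7 cells stably carrying a Rab9 promoter-luciferase reporter, 1500 cells per well in OP-MEM I with 10% FBS, treated with compound 24 hours at 37C. Luciferase activity read by luminescence after 10 minutes with Amplite reagent.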
NPC1 promoter act = NPC1 promoter activation; 320,000 compounds, 2.4% hits; Potency, µM (top dose mostly 9.22 µM), without a hit: top-dose activation, actives largely listed as activators; Huh7 NPC1 promoter luciferase reporter, 24 h; note: % of control where 0% means no effect; nearly all actives have a fitted effect of over 60% in size
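Stably transfected Huh7 (NPC1 promoter→luciferase), 1500 cells/well in Opti-MEM + 10% FBS, 2 h settle, then compound 24 h at 37 °C. Luminescence after 10 min with Amplite reagent.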
FLuc modulator = counter-screen for miR-21 project: firefly luciferase inhibitors or activators | P08659 | purified FLuc, Km substrates, luminescence inhibition | Potency, µM (titrated, usually from 57.5 µM), for the others: top-dose activity change, negative = inhibition, hits mostly inhibitors | 360,000 compounds, 6.9% hits | AID 588342;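 note: plate controls were vehicle for no effect and reference inhibitor for full effect; nearly all actives have a fitted effect of over 55% in size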
Target sequence (P08659 whole entry, looked up): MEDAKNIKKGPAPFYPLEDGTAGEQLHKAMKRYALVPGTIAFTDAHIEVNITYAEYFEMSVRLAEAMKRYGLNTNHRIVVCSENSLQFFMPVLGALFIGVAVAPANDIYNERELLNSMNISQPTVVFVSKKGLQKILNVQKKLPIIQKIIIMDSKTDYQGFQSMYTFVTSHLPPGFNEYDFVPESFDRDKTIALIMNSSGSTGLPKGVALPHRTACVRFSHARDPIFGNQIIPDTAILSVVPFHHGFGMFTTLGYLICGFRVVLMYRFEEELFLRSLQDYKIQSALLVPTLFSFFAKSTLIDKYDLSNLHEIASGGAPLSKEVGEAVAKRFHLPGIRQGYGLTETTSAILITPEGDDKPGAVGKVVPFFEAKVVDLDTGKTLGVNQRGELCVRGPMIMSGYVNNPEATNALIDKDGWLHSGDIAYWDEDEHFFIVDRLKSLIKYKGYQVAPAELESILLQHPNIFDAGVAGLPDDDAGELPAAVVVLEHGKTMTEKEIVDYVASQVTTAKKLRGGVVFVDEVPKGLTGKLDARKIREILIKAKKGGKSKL
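Purified P. pyralis luciferase, 10 nM final, with Km-level 10 uM D-luciferin and 10 uM ATP in 50 mM Tris acetate pH 7.5, 10 mM Mg acetate, 0.01% Tween-20, 0.05% BSA; 6-point qHTS titration about 60 µM downward; luminescence read.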
p53 reactivator = restores transcriptional activity of mutant p53 | 320,000 compounds, 0.063% hits | Potency, µM (titrated, usually from 92.2 µM), inactives show at the highest dose activity change, positive = activation, most hits filed as activators | H1299 p53-A138V BP100-luciferase reporter, luminescence, 24 h; note: % of control where 0% means no effect; nearly all actives have a fitted effect of over 45% in size
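H1299 (p53-null), stable ts p53-A138V + BP100-Luc; 1000 cells/well, Opti-MEM/10% FBS; cpd 4 pt, 1:5; 24 h, 37 deg C, 5% CO2; detection reagent 10 min RT; luminescence.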
Numbers without * were called inactive; u = inconclusive; x = no result given. Calls come from the whole dose curve; as a rule, active = well fitted curve in the direction sought with a large enough effect; inconclusive = small, poorly fitted or top-dose-only effect, or another doubt; inactive = no such curve, though single readings can be large; an effect the other way counts as inactive or inconclusive. Potency is the fitted concentration of half-maximal effect.

SMILES	ELG1 genotoxic	SMN2 splice up	Rab9 promoter act	NPC1 promoter act	FLuc modulator	p53 reactivator
CC(=O)CCc1ccc(OCCCOc2cccc3cccnc23)cc1	3%	x	0%	5%	21µM*	x
O=C(Nc1nccs1)c1ccc(-c2ccc(F)c(Cl)c2)o1	-1%	x	u	u	6µM*	16%
CCOC(=O)Cc1csc(NC(=S)NC(=O)c2ccccc2)n1	-3%	-14%	-10%	1%	u	-10%
Cc1noc(C)c1C(=O)Nc1nc2ccc(Cl)cc2s1	u	x	u	u	2.4µM*	4%
C=CCNc1ncnc2c1[nH]c1ccccc12	1%	x	-10%	3%	u	3%
O=C(N/N=C/c1cn(-c2cccs2)nc1-c1ccccc1)c1ccccc1O	-2%	x	-4%	-2%	9.5µM*	u
Cc1ccc(NC(=O)N2CCCC2)cc1Cl	10%	16%	28%	17%	-20%	-2%
N#CCCN(C(=O)COC(=O)C1CCN(S(=O)(=O)c2cccs2)CC1)c1ccccc1	0%	x	-6%	-3%	-1%	-2%
O=C1C2C3C=CC(CC3)C2C(=O)N1c1ccc(Cl)cc1 (centres undefined)	0%	x	2%	5%	-22%	9%
COC(=O)c1ccc(COC(=O)c2ccccc2OC)cc1	1%	10%	25%	12%	19µM*	22µM*
Cn1c(=O)c(C(=O)Nc2ccccn2)c(O)c2ccccc21	u	x	2.8µM*	u	4.8µM*	u
CCOC(=O)c1ccc(OCC2c3cc(OC)c(OC)cc3CCN2C(=O)Cc2ccc(OC)c(OC)c2)cc1 (centres undefined)	x	x	x	x	3%	x
COCCn1c(C)cc(C(=O)COC(=O)c2ccc([N+](=O)[O-])o2)c1C	-1%	3%	7%	5%	12µM*	u
Cc1nn2c(=O)cc(COC(=O)c3ccc(NC(=O)COc4ccc(Cl)cc4)cc3)nc2s1	x	x	x	x	1%	x
COc1ccccc1NC(=O)Cn1ccn(-c2cccc3ccccc23)c(=O)c1=O	-13%	x	1%	0%	6%	-8%
CC(Oc1ccccc1)C(=O)NC1=NCCS1 (centres undefined)	u	14µM*	3.2µM*	u	15µM*	7%
O=C(CSc1nc(-c2ccccc2)no1)N1CCCCC1	x	25%	x	x	24µM*	x
O=C(N/N=C/c1ccccn1)c1cc(-c2ccc3ccccc3c2)n[nH]1	-4%	4%	-4%	-2%	7.6µM*	-10%
COc1ccc(C(=O)Nc2ccncc2)cc1[N+](=O)[O-]	-2%	x	-1%	3%	2%	x
CCOc1ccc2nc(NC(=S)N(C)C)sc2c1	0.37µM*	4µM*	0.79µM*	0.71µM*	1.3µM*	u
COc1ccc(/C=N/Nc2ccccn2)cc1OC	u	x	u	u	7.6µM*	11%
Cc1cccc(Cn2cc(C(=O)c3ccccc3)c(=O)c3cc4c(cc32)OCO4)c1	x	7%	x	x	-3%	x
CCOC(=O)c1ccc(N2CCN(c3cccc(Cl)c3)CC2)c(NC(=O)Nc2ccc(OC)cc2OC)c1	x	x	x	x	-1%	x
Cn1c(SCC(=O)c2ccccc2)nnc1-c1ccccn1	u	x	3.5µM*	u	17µM*	10%
O=C(NC1CCCCC1)c1ccc(S(=O)(=O)NCc2cccnc2)cc1	-6%	-62%	5%	-4%	0%	-1%
SMILES	ELG1 genotoxic	SMN2 splice up	Rab9 promoter act	NPC1 promoter act	FLuc modulator	p53 reactivator
Cc1ccccc1CNC(=O)c1cccc(NC(=O)N2CCSc3ncccc32)c1	x	x	x	x	-11%	x
Cc1ccc(-n2nnc(-c3nsc(NC(=O)c4cccc(Cl)c4)n3)c2C)cc1C	x	x	x	x	3%	x
Cc1ccc(Cl)cc1N1CCN(C(=O)CNC(=O)c2ccc(Br)o2)CC1	-10%	x	-10%	7%	x	28%
O=S(=O)(O)c1cccc(N=Nc2c(O)ccc3ccccc23)c1	-1%	x	0%	1%	24µM*	-1%
Cc1ccc(-n2nnnc2SCn2nnc3ccccc3c2=O)cc1	16µM*	5%	3.5µM*	u	13µM*	u
Cc1c(-c2nc(-c3ccncc3)no2)cccc1[N+](=O)[O-]	4%	x	22%	26%	-15%	7%
Cc1cc(N/N=C/c2cccc(Cl)c2)nc(-n2nc(C)cc2C)n1	-11%	x	-1%	1%	-19%	-7%
O=C(OCc1ccccc1)N1CCc2ccccc21	16µM*	x	1.6µM*	0.63µM*	2.7µM*	u
O=C(CSCc1cccc(F)c1)N1CCN(c2ccccc2)CC1	13µM*	13µM*	u	3.2µM*	13µM*	u
CCc1cccc(NC(=O)CCS(=O)(=O)c2ccc(C)cc2)c1	x	x	x	x	-8%	x
Cc1ccc(C(=O)N2CCN(c3ccccc3)CC2)cc1NC(=O)c1nsc2ccccc12	x	x	x	x	-4%	x
COc1cccc(CNC(=O)c2cc(S(=O)(=O)N3CCCCC3)cn2C)c1	x	x	x	x	-3%	x
Cc1ccc(N=Nc2c(O)ccc3n[nH]nc23)cc1	u	x	u	1.6µM*	11µM*	7%
O=C(CSc1cccc[n+]1[O-])c1cc2ccccc2o1	u	-25%	u	u	19µM*	u
CC(C)(C)c1ccc(OCc2cc(=O)n3c4c(sc3n2)CCCC4)cc1	x	-5%	x	x	-2%	x
COc1ccc(-c2nnc(Nc3nc4c(OC)cccc4s3)o2)cc1	u	1%	-9%	7%	5.4µM*	u
O=C(Nc1ccccc1OC(=O)c1ccc(Cl)cc1)c1ccc(Cl)cc1	16%	31%	3.2µM*	u	-10%	u
O=C(Nc1cc(C(F)(F)F)ccc1Cl)c1cc(-c2ccc3c(c2)OCCO3)on1	x	x	x	x	1.7µM*	x
C/C(=N\NC(=O)c1cccc([N+](=O)[O-])c1)c1ccco1	4%	x	1%	2%	-12%	10%
Clc1ccc2nc(N3CCCCC3)[nH]c2c1	2.1µM*	14µM*	1.4µM*	1.6µM*	4.8µM*	u
CCOc1ccc2nc(NC(=O)CSc3nc4cccnc4n3C)sc2c1	14%	-28%	4%	2%	u	9%
CC1(c2ccc([N+](=O)[O-])cc2)Nc2ccccc2S1 (centres undefined)	u	x	u	u	21µM*	u
O=C(OCC#CCSc1nnc(-c2cccc3ccccc23)s1)c1cccs1	x	x	-2%	1%	4%	x
S=C(Nc1ccc(Nc2ccccc2)cc1)Nc1ccccn1	u	-68%	-6%	-12%	u	1%
